# Screening results (PubChem BioAssay)
# Bead autofluor: counter-screen for toxin protease inhibitors: compound fluorescence; compound autofluorescence counterscreen, microsphere flow cytometry; stronger effect = higher value; fluorescence intensity (concentration not given with the values); 360,000 compounds, 3.1% hits; in the data active means fluorescence intensity above about 16000; inconclusive means no clear call, values can overlap the other calls
# BoNT F protease: BoNT/F light chain protease inhibitors, primary screen, biochemical, flow cytometry, MLPCN library; Botulinum neurotoxin type F light chain protease (Clostridium botulinum); Multiplex microsphere protease cleavage assay; AID 588497, 2011; inhibition, % at 10 µM; 360,000 compounds, 0.22% hits; in the data active means inhibition above about 35%, passing the limit was not always enough; inconclusive means no clear call, values can overlap the other calls; further: plate controls were buffer without enzyme for full effect and enzyme alone for no effect
# GDH-TPI counter-1: GDH-TPI coupling enzyme inhibitors, primary screen, artefact control for M. tuberculosis FBA inhibitor project, biochemical, absorbance, full deck. inhibition, % at 4.8 µM. 360,000 compounds, 1.2% hits. GDH-TPI coupled enzyme counterscreen, NADH absorbance; in the data active means inhibition above about 30%;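 further: 0% = DMSO wells and 100% = wells lacking the enzyme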
# FBA Mtb inh: Mtb FBA enzyme inhibitors, primary screen, biochemical, fluorescence, strain H37Rv. Fructose-bisphosphate aldolase (Mycobacterium tuberculosis (strain ATCC 25618 / H37Rv)), …. purified M. tuberculosis FBA, fluorescence read-out. inhibition, % at 1 µM. 360,000 compounds, 2.3% hits; in the data active means inhibition above about 27%;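 further: 0% = vehicle and 100% = reference inhibitor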
# Target sequence (P9WQA3 whole entry, looked up): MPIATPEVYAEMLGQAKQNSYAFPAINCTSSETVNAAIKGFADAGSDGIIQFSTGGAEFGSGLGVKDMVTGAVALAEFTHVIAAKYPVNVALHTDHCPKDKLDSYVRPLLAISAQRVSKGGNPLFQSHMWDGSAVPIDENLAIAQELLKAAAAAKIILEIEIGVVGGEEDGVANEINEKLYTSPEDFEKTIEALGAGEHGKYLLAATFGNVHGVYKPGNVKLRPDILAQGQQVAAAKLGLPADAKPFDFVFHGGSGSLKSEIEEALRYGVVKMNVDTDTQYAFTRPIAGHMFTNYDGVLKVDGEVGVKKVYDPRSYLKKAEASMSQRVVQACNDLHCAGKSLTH
# Anthrax LF prot: Bacillus anthracis LF protease inhibitors, primary screen, biochemical, multiplex microsphere, MLPCN library; Lethal factor (Bacillus anthracis), P15917; 360,000 compounds, 0.12% hits; multiplex microsphere protease cleavage assay; inhibition, % at 10 µM; further: plate controls were buffer without enzyme for full effect and enzyme alone for no effect
# BoNT A protease: BoNT/A light chain protease inhibitors, primary screen, biochemical, flow cytometry, MLPCN library. Botulinum neurotoxin type A light chain protease (Clostridium botulinum A str. ATCC 3502). multiplex microsphere protease substrate cleavage. inhibition, % at 10 µM. 360,000 compounds, 0.17% hits. AID 588499, 2011; further: plate controls were buffer without enzyme for full effect and enzyme alone for no effect
# Mtb FBA inh conf: M. tuberculosis aldolase blockers, biochemical, fluorescence, strain H37Rv, confirmation; shares compounds with FBA Mtb inh; inhibition, % at 1 µM; 5,600 compounds, 78% hits; AID 651616, 2012; purified M. tuberculosis FBA, fluorescence read-out; in the data active means inhibition above about 27%;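 further: 0% = vehicle wells and 100% = reference inhibitor wells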
# GDH-TPI counter-2: GDH-TPI coupling enzyme inhibitors, artefact control for M. tuberculosis FBA inhibitor project, biochemical, fluorescence, high throughput | 5,600 compounds, 81% hits | shares compounds with FBA Mtb inh | GDH-TPI coupled enzyme counterscreen | inhibition, % at 1 µM; in the data active means inhibition above about 10%
# Starred values were filed as active, the others as inactive; ? = inconclusive; / = no result given; + = active, no number. Compounds with a hit are over-represented: about 6.7% of the library has one in this group of screens. Unless noted, no stated cut-off is given here; in the data, active means inhibition above about 30%; inconclusive means no clear call, values can overlap the other calls; inactive means below that.
SMILES,Bead autofluor,BoNT F protease,GDH-TPI counter-1,FBA Mtb inh,Anthrax LF prot,BoNT A protease,Mtb FBA inh conf,GDH-TPI counter-2
NC1=NN=C(N2N=C(c3ccccc3)CC2(O)C(F)(F)F)n2ncnc2C1 (stereo unspecified),2677,1,11,17,-1,-1,/,/
CCCc1cc(=O)n2c([nH]c3ccccc32)c1C#N,10742,-10,0,54*,-6,-2,+,195*
COc1ccc2oc(C(=O)OCC(=O)NCCc3ccc(S(N)(=O)=O)cc3)c(C)c2c1,6385,-6,8,38*,-9,-4,+,184*
CCOC(=O)c1cnc(SCC(=O)c2ccc(Cl)cc2)nc1N,4589,-10,1,-1,2,1,/,/
Cc1nn(Cc2ccccc2Cl)c(C)c1NC(=O)NC12CC3CC(CC(C3)C1)C2,3736,1,1,1,1,0,/,/
COC(=O)c1ccccc1NC(=O)CNc1cc(Cl)ccc1N1CCOCC1,2187,-5,5,1,-5,2,/,/
O=C1CCCC2=C1C(c1ccc(O)c(O)c1)Nc1ccc3ccccc3c12 (stereo unspecified),/,/,14,2,/,/,/,/
Cc1ccc(-c2nc3ncccc3o2)cc1NC(=O)C(C)(C)C,3908,-5,4,30*,-6,-3,26,22*
O=C(Nc1cccnc1)C1Cc2c(-c3ccc4c(c3)OCO4)ccnc2O1 (stereo unspecified),4092,1,2,54*,-2,0,+,162*
Cc1cc(OC(C)C(=O)NCc2cccnc2)c2c(C)cc(=O)oc2c1 (stereo unspecified),5555,-1,9,108*,-1,1,+,+
CCOc1cc(/C=C2\C(=N)N3N=C(CC)SC3=NC2=O)ccc1OCCOc1ccc(NC(C)=O)cc1,3890,?,1,4,0,-2,/,/
CC(CCc1ccc(O)cc1)NCc1ccc(Br)cc1 (stereo unspecified),3849,-32,-7,2,-2,-2,/,/
COc1ccc2cc(CCNC(=O)c3ccc(S(=O)(=O)N4CCOCC4)cc3)c(=O)[nH]c2c1,4629,-10,15,79*,-5,-1,105*,85*
CCCSc1ccccc1C(=O)N1CCN(C(=O)c2ccco2)CC1,4321,-6,12,55*,0,-1,+,+
CSc1nc2ccc(S(N)(=O)=O)cc2s1,1904,8,6,1,3,0,/,/
COC(=O)COc1ccc2cc(-c3ccc(OC)cc3)c(=O)oc2c1,5147,6,17,44*,-3,0,188*,171*
COCCNc1c2c(c(C#N)c3nc4ccccc4n13)CCCC2,4163,-2,11,11,-3,0,/,/
CCc1ccc2c(c1)C(c1ccc([N+](=O)[O-])cc1)=NNC(c1ccc(F)cc1)=N2,9914,-4,25,1,17,-1,/,/
CCN(CC)Cc1c(O)ccc2c(=O)c(Oc3ccccc3OC)coc12,2840,-5,10,71*,2,0,+,+
COC(=O)c1ccc(NC(=O)CSCc2ccccc2)cc1,2728,-3,1,3,1,1,/,/
Cc1ccsc1/C=N/NC(=O)c1sccc1C,2457,-3,15,-4,0,0,/,/
